# Experimental data published in the supplement of paper PMC12494721.
# Counter-ions that a name gives are not always drawn.
# Experiments:
# Conditions in all cases: incubation time: 27 h, anaerobic, 37 °C;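 for the amine columns active = adjusted P below 0.05 in both replicates with a change the same way and a mean fold change under 0.8 or over 1.25; inactive = the rest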
# [1] = test system: Clostridium sporogenes DSM 1664; experiment: growth (OD595) fold change vs plate DMSO controls (fold change (ratio)); higher = more growth
# Procedure, shortened: (§1)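 Each value is the mean of 2 biological replicates, and fold changes above 1.5 were set to NA. The underlying readings were taken at 595 nm from shaken anaerobic mGAM cultures in 96-well plates after 27 h at 37 °C. They were blank-subtracted, corrected for compound background using 20 µM compound solutions in water, and converted to OD with a calibration factor of 5. Growth is the fold change relative to the median of the plate DMSO controls.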
# Escherichia coli IAI1 [2] = experiment: as above
# Procedure, shortened: as §1
# [3] = test system: Klebsiella aerogenes DSM 30053; experiment: as above
# Procedure, shortened: as §1
# [4] = test system: Ruminococcus gnavus DSM 108212; experiment: as above
# Procedure, shortened: as §1
# [5] = test system: Klebsiella aerogenes DSM 30053; experiment: fold change of Histamine concentration vs plate DMSO controls (fold change (ratio)); higher = more amine produced, active = hit call of the paper (significant change in both replicates, either direction)
# Procedure, shortened: (§2)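 Extracts of whole anaerobic mGAM cultures were analysed for amines by LC–triple-quadrupole MS with dynamic MRM and external calibration curves, with drift corrected within batch. Four gut strains were grown at 37 °C for 27 h in 80 µL wells with compounds at 20 µM final, sweeteners at 50 µM final. Each value expresses fold change over plate DMSO controls. The average of 2 biological replicates is shown.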
# [6] = test system: Clostridium sporogenes DSM 1664; experiment: fold change of Tryptamine concentration vs plate DMSO controls (fold change (ratio)); higher = more amine produced, active = hit call of the paper (significant change in both replicates, either direction)
# Procedure, shortened: as §2
# [7] = test system: Ruminococcus gnavus DSM 108212; experiment: as above
# Procedure, shortened: as §2
# Escherichia coli IAI1 [8] = experiment: fold change of Putrescine concentration vs plate DMSO controls (fold change (ratio)); higher = more amine produced, active = hit call of the paper (significant change in both replicates, either direction)
# Procedure, shortened: as §2
# [9] = test system: Klebsiella aerogenes DSM 30053; experiment: as above
# Procedure, shortened: as §2
# Escherichia coli IAI1 [10] = experiment: fold change of Cadaverine concentration vs plate DMSO controls (fold change (ratio)); higher = more amine produced, active = hit call of the paper (significant change in both replicates, either direction)
# Procedure, shortened: as §2
# [11] = test system: Klebsiella aerogenes DSM 30053; experiment: as above
# Procedure, shortened: as §2
# [12] = test system: Ruminococcus gnavus DSM 108212; experiment: fold change of 2-Phenylethylamine concentration vs plate DMSO controls (fold change (ratio)); higher = more amine produced, active = hit call of the paper (significant change in both replicates, either direction)
# Procedure, shortened: as §2
Compound,growth [1],growth (Escherichia coli IAI1 [2]),growth [3],growth [4],fold change of Histamine concentration [5],fold change of Tryptamine concentration [6],fold change of Tryptamine concentration [7],fold change of Putrescine concentration (Escherichia coli IAI1 [8]),fold change of Putrescine concentration [9],fold change of Cadaverine concentration (Escherichia coli IAI1 [10]),fold change of Cadaverine concentration [11],fold change of 2-Phenylethylamine concentration [12]
OC[C@H]1O[C@@H](O[C@@H]2[C@@H](CO)OC(O)(CO)[C@H]2O)[C@H](O)[C@@H](O)[C@H]1O (mixture of isomers) [Lactulose] (50 µM),1.06,0.906,1.01,0.977,1.01 (inactive),0.98 (inactive),1 (inactive),0.955 (inactive),1.02 (inactive),1.05 (inactive),0.994 (inactive),0.98 (inactive)
CC1(C)O[C@@H]2C[C@H]3[C@@H]4CCC5=CC(=O)CC[C@]5(C)[C@@]4(F)[C@@H](O)C[C@]3(C)[C@]2(C(=O)CCl)O1 [Halcinonide] (20 µM),1.17,1.01,1.05,1.07,0.941 (inactive),0.989 (inactive),0.963 (inactive),0.988 (inactive),0.994 (inactive),1.02 (inactive),1.01 (inactive),0.978 (inactive)
O=c1[nH]cnc2c1ncn2[C@H]1CC[C@@H](CO)O1 [Didanosine] (20 µM),1.07,1.03,1.03,1.08,0.958 (inactive),0.992 (inactive),1.15 (inactive),1.14 (inactive),1.08 (inactive),1.69 (active),1.03 (inactive),1.16 (inactive)
CC(C(=O)O)c1ccc(C(=O)c2ccccc2)s1 (stereo not drawn) [Tiaprofenic acid] (20 µM),0.955,1.1,0.987,1.16,0.995 (inactive),0.993 (inactive),1.04 (inactive),1.08 (inactive),1.01 (inactive),0.966 (inactive),0.988 (inactive),1.07 (inactive)
CN(C)CCc1c[nH]c2ccc(Cn3cncn3)cc12 [Rizatriptan benzoate] (20 µM),0.987,0.971,1.02,0.996,0.934 (inactive),1 (inactive),1.01 (inactive),0.97 (inactive),1.01 (inactive),1.02 (inactive),1.01 (inactive),0.989 (inactive)
CC(=O)OC(C)OC(=O)C(C)c1ccc(-c2ccccc2)c(F)c1 (stereo not drawn) [Flurbiprofen axetil] (20 µM),1.11,1.03,0.976,0.996,1.01 (inactive),1.04 (inactive),1.07 (inactive),1.04 (inactive),1 (inactive),1.07 (inactive),0.987 (inactive),1.04 (inactive)
Nc1cc(-c2ccncc2)c[nH]c1=O [Amrinone] (20 µM),1.17,0.984,1.02,1.19,0.956 (inactive),1.05 (inactive),1 (inactive),1.02 (inactive),0.998 (inactive),0.982 (inactive),1.02 (inactive),0.97 (inactive)
COc1ccc(C(=O)c2ccccc2)c(O)c1 [Oxybenzone] (20 µM),0.901,0.808,0.963,0.984,0.962 (inactive),0.954 (inactive),1.03 (inactive),0.823 (inactive),1 (inactive),1.07 (inactive),1 (inactive),0.979 (inactive)
CC[C@H]1OC(=O)[C@H](C)[C@@H](O[C@H]2C[C@@](C)(OC)[C@@H](O)[C@H](C)O2)[C@H](C)[C@@H](O[C@@H]2O[C@H](C)C[C@H](N(C)C)[C@H]2O)[C@](C)(OC)C[C@@H](C)C(=O)[C@H](C)[C@@H](O)[C@]1(C)O [Clarithromycin] (20 µM),0,0.665,0.941,0.257,0.636 (inactive),0.0515 (active),0.11 (active),0.434 (inactive),0.888 (inactive),0.944 (inactive),1.03 (inactive),0.118 (active)
CC(C(=O)O)c1ccc(N2Cc3ccccc3C2=O)cc1 (stereo not drawn) [Indoprofen] (20 µM),1.13,0.99,0.973,1.01,1.04 (inactive),1.03 (inactive),1.09 (inactive),0.977 (inactive),0.993 (inactive),0.998 (inactive),0.982 (inactive),1.11 (inactive)
CN(C)CCOC1=Cc2ccccc2Sc2ccc(Cl)cc21 [Zotepine] (20 µM),1.11,1.07,1.05,1.34,1 (inactive),1.01 (inactive),0.902 (inactive),1.08 (inactive),0.99 (inactive),1.05 (inactive),0.993 (inactive),0.924 (inactive)
CC(=O)Nc1ccc(OC(=O)c2ccccc2O)cc1 [Acetaminosalol] (20 µM),0.904,0.977,0.996,0.994,0.933 (inactive),1.06 (inactive),0.928 (inactive),1.01 (inactive),1.01 (inactive),1 (inactive),0.999 (inactive),0.917 (inactive)
CCSc1ccc2c(c1)N(CCCN1CCN(C)CC1)c1ccccc1S2 [Thiethylperazine maleate] (20 µM),1.26,1.05,1.17,0.847,1.01 (inactive),0.971 (inactive),0.851 (inactive),1.07 (inactive),1.07 (inactive),1.06 (inactive),1.05 (inactive),0.915 (inactive)
CCN(CC)CCNC(=O)c1cc(S(C)(=O)=O)ccc1OC [Tiapride hydrochloride] (20 µM),0.729,0.484,0.715,0.09,0.997 (inactive),0.999 (inactive),1 (inactive),1.01 (inactive),0.992 (inactive),1.03 (inactive),1 (inactive),0.956 (inactive)
CC1(C)O[C@@H]2C[C@H]3[C@@H]4C[C@H](F)C5=CC(=O)C=C[C@]5(C)[C@@]4(F)[C@@H](O)C[C@]3(C)[C@]2(C(=O)CO)O1 [Fluocinolone acetonide] (20 µM),1.13,1.04,1.01,0.973,1.06 (inactive),1.02 (inactive),0.996 (inactive),1.05 (inactive),1.04 (inactive),1.05 (inactive),1 (inactive),0.976 (inactive)
CC(=C(CCO)SSCC1CCCO1)N(C=O)Cc1cnc(C)nc1N (stereo in doubt) [Fursultiamine hydrochloride] (20 µM),1.08,1.03,0.989,0.992,1.04 (inactive),0.983 (inactive),0.969 (inactive),1.09 (inactive),1.01 (inactive),0.973 (inactive),0.986 (inactive),0.967 (inactive)
CC1CCc2cc(F)cc3c(=O)c(C(=O)O)cn1c23 (stereo not drawn) [Flumequine] (20 µM),0.015,0.0532,0.404,0.706,0.301 (active),0.0425 (active),0.989 (inactive),0.679 (active),1.13 (inactive),0.209 (active),0.975 (inactive),0.952 (inactive)
Nc1ccc(S(=O)(=O)c2ccc(N)cc2)cc1 [Dapsone] (20 µM),1.06,1.02,0.979,1.2,0.967 (inactive),1.03 (inactive),0.982 (inactive),1.04 (inactive),0.981 (inactive),1.02 (inactive),1 (inactive),1.04 (inactive)
Cc1c(C)c2c(c(C)c1O)CCC(C)(C(=O)O)O2 (stereo not drawn) [Trolox] (20 µM),0.897,0.987,0.962,0.896,1.13 (inactive),0.995 (inactive),1.02 (inactive),0.926 (inactive),1.04 (inactive),0.986 (inactive),0.984 (inactive),1.03 (inactive)
Cc1onc(-c2c(Cl)cccc2Cl)c1C(=O)N[C@@H]1C(=O)N2[C@@H]1SC(C)(C)[C@@H]2C(=O)O [Dicloxacillin sodium salt hydrate] (20 µM),0.000771,0.996,0.975,0.165,1.01 (inactive),0.0119 (active),0.05 (active),0.979 (inactive),1.01 (inactive),1.03 (inactive),0.994 (inactive),0.0548 (active)
CN(C)CCCOc1nn(Cc2ccccc2)c2ccccc12 [Benzydamine hydrochloride] (20 µM),1.1,0.95,0.978,1.04,1.05 (inactive),0.95 (inactive),0.986 (inactive),0.983 (inactive),1.03 (inactive),0.967 (inactive),1.01 (inactive),0.92 (inactive)
COc1cc2ncnc(Nc3ccc(F)c(Cl)c3)c2cc1OCCCN1CCOCC1 [Gefitinib] (20 µM),1.1,1.04,0.991,1.18,0.983 (inactive),1.06 (inactive),0.993 (inactive),1.14 (inactive),0.997 (inactive),1.02 (inactive),1.02 (inactive),1.1 (inactive)
COc1ccc(C2CNC(=O)C2)cc1OC1CCCC1 (stereo not drawn) [Rolipram] (20 µM),0.936,0.98,1.03,0.936,0.951 (inactive),1.03 (inactive),1.03 (inactive),0.954 (inactive),0.989 (inactive),0.984 (inactive),1 (inactive),1.06 (inactive)
O=C(O)CN(CCN(CC(=O)O)CC(=O)O)CCN(CC(=O)O)CC(=O)O [Pentetic acid] (20 µM),1.27,1.04,1.04,1.05,1.08 (inactive),1.02 (inactive),1.01 (inactive),0.998 (inactive),1.02 (inactive),0.992 (inactive),0.989 (inactive),0.997 (inactive)
